Common to all, as to assay: DAPPL (digital affinity profiling via proximity ligation, sequencing); 10 mM Tris-HCl pH 7.5, 50 mM NaCl, 1 mM DTT, 4% glycerol, room temperature, 30 min; GST-TFs on glutathione beads, 16-mer random dsDNA library, 0.1% formaldehyde crosslink after washing; high values mean tight binding
The target in assay [1] is T1, FLI1 (Homo sapiens, UniProt Q01543 1-452).
T1 sequence: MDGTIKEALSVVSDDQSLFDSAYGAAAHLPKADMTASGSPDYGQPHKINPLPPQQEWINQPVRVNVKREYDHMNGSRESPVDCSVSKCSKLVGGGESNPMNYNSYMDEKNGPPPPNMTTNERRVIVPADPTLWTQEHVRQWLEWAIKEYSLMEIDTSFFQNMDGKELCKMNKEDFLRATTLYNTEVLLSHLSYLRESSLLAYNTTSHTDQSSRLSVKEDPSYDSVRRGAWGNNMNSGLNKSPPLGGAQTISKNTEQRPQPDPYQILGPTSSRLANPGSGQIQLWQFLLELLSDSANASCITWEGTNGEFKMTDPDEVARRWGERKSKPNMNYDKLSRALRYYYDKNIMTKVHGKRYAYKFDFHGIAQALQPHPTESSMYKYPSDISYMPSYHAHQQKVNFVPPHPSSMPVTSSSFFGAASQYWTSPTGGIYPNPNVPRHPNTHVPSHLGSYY
To be noted: protein: recombinant; tags: N-terminal GST; dsDNA, one strand shown. Put shortly: (§1)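 Binding signal is each hexamer's read frequency for a factor divided by its frequency in the tag-only sample. The factors were GST-fused human transcription factors from yeast, captured on glutathione beads, DNA-barcoded and pooled with that sample. Pools were incubated with 200 nmole of a random double-stranded 16-mer DNA library in Tris/NaCl/DTT/glycerol buffer at room temperature for 30 min, then washed, crosslinked with 0.1% formaldehyde, proximity-ligated with BsaI/T4 ligase (1 h, 37 °C), PCR-amplified and sequenced on an Illumina NextSeq500.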

In assay [2] the target is T2, ELK1 (Homo sapiens, UniProt P19419 1-428).
T2 sequence: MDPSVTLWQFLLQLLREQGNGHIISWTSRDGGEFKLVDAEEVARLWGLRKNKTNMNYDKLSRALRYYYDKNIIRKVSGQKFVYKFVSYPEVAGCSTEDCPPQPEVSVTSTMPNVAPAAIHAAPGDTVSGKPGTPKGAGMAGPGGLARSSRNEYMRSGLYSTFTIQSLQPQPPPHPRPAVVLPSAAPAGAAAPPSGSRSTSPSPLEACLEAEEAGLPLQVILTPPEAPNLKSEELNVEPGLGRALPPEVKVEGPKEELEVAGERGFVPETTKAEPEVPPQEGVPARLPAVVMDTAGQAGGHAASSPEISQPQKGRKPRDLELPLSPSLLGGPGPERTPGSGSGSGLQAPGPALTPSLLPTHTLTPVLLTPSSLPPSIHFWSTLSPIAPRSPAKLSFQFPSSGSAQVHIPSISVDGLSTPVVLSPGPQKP
Conditions: protein: recombinant; tags: N-terminal GST; dsDNA, one strand shown. Put shortly:
as §1

Assay [3] concerns the target T3, GABPA (Homo sapiens, UniProt Q06546 1-454).
T3 sequence: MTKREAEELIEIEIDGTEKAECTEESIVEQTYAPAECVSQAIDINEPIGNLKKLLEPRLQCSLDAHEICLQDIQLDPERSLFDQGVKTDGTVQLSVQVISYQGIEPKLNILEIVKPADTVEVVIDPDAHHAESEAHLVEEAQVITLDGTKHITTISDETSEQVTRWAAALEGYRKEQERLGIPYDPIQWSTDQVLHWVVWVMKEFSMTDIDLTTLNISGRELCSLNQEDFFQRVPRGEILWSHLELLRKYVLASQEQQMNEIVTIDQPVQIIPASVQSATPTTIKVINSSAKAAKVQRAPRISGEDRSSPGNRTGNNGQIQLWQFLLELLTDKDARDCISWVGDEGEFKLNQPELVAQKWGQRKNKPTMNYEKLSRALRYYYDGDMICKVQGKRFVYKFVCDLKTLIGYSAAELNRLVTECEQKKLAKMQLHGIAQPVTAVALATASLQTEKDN
To be noted: protein: recombinant; tags: N-terminal GST; dsDNA, one strand shown. Put shortly: as §1

Assay [4] has as its target T4, ERG (Homo sapiens, UniProt P11308 1-479).
T4 sequence: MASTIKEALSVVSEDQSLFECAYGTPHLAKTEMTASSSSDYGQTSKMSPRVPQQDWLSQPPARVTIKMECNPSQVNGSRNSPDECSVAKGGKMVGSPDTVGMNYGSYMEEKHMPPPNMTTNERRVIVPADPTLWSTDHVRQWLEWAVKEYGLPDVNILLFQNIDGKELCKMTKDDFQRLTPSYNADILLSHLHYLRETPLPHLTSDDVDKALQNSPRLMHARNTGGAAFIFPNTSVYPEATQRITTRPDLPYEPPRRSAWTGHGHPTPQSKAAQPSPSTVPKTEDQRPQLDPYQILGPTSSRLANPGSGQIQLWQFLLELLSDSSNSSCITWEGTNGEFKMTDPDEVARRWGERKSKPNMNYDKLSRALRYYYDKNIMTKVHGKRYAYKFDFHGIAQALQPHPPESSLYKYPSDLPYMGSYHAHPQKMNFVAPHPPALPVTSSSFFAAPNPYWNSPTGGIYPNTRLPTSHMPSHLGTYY
Conditions: protein: recombinant; tags: N-terminal GST; dsDNA, one strand shown. Put shortly:
as §1

Assay [5] addresses ELF1 (Homo sapiens, UniProt P32519 1-619). To be noted: protein: recombinant; tags: N-terminal GST; dsDNA, one strand shown. Put shortly:
as §1

The target in assay [6] is T5, EHF (Homo sapiens, UniProt Q9NZC4 1-300).
T5 sequence: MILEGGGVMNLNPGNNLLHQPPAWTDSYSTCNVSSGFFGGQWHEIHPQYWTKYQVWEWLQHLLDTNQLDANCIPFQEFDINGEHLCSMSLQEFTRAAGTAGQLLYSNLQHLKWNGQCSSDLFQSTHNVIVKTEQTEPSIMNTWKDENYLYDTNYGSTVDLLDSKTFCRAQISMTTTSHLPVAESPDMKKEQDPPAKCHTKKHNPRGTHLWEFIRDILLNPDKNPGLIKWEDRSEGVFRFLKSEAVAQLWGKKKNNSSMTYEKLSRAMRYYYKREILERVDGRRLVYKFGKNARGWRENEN
Conditions: protein: recombinant; tags: N-terminal GST; dsDNA, one strand shown. Put shortly: as §1

For assay [7], the target named is SPI1 (Homo sapiens, UniProt P17947 1-270). Conditions: protein: recombinant; tags: N-terminal GST; dsDNA, one strand shown. Put shortly: as §1
Assay [8] has as its target SPIB (Homo sapiens, UniProt Q01892 1-262). To be noted: protein: recombinant; tags: N-terminal GST; dsDNA, one strand shown. Put shortly:
as §1

The target of assay [9] is T6, ELK3 (Homo sapiens, UniProt P41970 1-407).
T6 sequence: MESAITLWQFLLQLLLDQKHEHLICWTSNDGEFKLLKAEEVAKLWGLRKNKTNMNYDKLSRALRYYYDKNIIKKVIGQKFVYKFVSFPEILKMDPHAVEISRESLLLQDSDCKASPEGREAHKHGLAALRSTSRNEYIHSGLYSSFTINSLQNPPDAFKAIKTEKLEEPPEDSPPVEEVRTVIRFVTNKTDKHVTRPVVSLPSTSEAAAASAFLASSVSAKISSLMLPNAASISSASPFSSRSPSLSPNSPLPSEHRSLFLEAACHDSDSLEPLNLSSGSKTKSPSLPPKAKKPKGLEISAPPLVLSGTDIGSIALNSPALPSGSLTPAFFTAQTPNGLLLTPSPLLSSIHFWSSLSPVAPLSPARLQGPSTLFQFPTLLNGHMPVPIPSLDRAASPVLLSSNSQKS
To be noted: protein: recombinant; tags: N-terminal GST; dsDNA, one strand shown. Put shortly:
as §1

The target of assay [10] is T7, FEV (Homo sapiens, UniProt Q99581 1-238).
T7 sequence: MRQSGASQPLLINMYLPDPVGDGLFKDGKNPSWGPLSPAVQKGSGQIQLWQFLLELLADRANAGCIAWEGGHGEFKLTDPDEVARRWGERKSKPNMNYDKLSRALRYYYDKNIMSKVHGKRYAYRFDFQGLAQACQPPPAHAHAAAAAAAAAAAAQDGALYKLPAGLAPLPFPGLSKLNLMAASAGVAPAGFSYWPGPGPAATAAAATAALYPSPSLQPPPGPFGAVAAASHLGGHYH
To be noted: protein: recombinant; tags: N-terminal GST; dsDNA, one strand shown. Put shortly: as §1

Assay [11] deals with ETV5 (Homo sapiens, UniProt P41161 1-510). To be noted: protein: recombinant; tags: N-terminal GST; dsDNA, one strand shown. Put shortly: as §1
Sequence of ETV5 (P41161 whole entry): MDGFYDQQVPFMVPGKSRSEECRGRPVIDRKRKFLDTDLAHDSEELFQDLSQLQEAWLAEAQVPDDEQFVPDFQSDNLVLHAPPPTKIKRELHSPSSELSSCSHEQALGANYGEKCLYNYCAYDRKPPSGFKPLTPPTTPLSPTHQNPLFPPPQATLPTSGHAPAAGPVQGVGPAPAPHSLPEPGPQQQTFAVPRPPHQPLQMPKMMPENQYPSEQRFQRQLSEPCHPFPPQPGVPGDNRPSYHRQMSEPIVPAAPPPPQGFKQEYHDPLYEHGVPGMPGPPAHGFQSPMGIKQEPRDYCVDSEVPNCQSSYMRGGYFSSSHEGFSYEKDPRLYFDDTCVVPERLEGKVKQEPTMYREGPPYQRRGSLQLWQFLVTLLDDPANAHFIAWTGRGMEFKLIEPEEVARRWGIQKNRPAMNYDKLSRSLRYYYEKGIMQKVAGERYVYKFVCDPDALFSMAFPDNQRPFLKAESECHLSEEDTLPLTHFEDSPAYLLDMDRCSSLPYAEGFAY
The target of assay [12] is HSF1 (Homo sapiens, UniProt Q00613 1-529). Conditions: protein: recombinant; tags: N-terminal GST; chain copies: 3; dsDNA, one strand shown. Put shortly: as §1
Sequence of HSF1 (Q00613 whole entry): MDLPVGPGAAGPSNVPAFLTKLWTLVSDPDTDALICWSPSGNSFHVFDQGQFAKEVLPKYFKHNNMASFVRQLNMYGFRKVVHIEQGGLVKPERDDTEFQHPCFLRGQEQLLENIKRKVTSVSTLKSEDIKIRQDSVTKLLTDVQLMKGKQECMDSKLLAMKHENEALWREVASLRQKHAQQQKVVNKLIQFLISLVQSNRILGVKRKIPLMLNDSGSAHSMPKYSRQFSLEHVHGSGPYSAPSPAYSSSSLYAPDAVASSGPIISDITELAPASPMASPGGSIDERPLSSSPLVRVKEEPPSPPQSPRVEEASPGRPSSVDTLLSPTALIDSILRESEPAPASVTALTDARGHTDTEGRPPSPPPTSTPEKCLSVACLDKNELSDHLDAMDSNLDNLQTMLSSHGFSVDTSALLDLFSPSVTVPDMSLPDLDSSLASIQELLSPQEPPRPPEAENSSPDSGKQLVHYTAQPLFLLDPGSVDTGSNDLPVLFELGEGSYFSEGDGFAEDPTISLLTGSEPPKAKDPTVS
Assay [13] has as its target T8, SPIC (Homo sapiens, UniProt Q8N5J4 1-248).
T8 sequence: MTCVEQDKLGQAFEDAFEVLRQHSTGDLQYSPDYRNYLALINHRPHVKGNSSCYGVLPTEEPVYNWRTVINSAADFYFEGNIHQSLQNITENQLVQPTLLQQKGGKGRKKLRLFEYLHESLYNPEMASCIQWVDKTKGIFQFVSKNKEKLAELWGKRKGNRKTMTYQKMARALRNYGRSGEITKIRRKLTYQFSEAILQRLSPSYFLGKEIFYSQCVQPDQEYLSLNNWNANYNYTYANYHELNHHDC
Conditions: protein: recombinant; tags: N-terminal GST; dsDNA, one strand shown. Put shortly:
as §1

In assay [14] the target is ELF4 (Homo sapiens, UniProt Q99607 1-663). To be noted: protein: recombinant; tags: N-terminal GST; dsDNA, one strand shown. Put shortly:
as §1

In assay [15] the target is T9, ELK4 (Homo sapiens, UniProt P28324-2 1-405).
T9 sequence: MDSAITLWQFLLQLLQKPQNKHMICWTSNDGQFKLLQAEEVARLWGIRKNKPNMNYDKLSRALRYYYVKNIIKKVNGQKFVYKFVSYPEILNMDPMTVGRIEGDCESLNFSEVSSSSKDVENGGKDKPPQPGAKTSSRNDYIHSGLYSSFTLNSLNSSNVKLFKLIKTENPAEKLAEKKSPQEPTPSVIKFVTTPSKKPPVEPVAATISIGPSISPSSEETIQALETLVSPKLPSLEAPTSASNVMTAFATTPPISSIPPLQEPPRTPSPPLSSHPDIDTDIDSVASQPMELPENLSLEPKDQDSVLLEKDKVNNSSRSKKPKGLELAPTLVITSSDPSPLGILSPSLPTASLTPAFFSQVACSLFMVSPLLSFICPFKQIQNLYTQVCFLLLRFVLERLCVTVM
Conditions: protein: recombinant; tags: N-terminal GST; dsDNA, one strand shown. Put shortly: as §1

Assay [16] concerns the target T10, ETV2 (Homo sapiens, UniProt O00321 1-342).
T10 sequence: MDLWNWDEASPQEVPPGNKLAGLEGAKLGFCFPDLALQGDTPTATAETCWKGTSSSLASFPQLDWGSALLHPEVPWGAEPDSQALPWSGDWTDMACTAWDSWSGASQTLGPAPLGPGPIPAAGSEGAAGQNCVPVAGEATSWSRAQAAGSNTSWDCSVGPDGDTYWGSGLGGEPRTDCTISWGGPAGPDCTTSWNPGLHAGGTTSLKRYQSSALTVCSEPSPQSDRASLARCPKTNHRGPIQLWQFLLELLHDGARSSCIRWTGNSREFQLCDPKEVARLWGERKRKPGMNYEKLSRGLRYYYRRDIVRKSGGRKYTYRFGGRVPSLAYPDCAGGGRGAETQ
Conditions: protein: recombinant; tags: N-terminal GST; dsDNA, one strand shown. Put shortly:
as §1

The target of assay [17] is T11, ELF3 (Homo sapiens, UniProt P78545 1-371).
T11 sequence: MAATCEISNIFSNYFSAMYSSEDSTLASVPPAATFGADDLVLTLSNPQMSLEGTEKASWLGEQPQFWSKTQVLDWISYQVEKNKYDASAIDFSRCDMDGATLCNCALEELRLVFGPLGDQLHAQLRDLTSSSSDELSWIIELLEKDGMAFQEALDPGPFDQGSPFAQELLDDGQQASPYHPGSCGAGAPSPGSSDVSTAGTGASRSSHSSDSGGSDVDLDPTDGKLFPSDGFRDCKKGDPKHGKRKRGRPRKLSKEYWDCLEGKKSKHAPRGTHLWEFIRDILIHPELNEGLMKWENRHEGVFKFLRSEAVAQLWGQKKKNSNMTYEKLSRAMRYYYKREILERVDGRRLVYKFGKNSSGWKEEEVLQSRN
Conditions: protein: recombinant; tags: N-terminal GST; dsDNA, one strand shown. Put shortly: as §1

In assay [18] the target is CRX (Homo sapiens, UniProt O43186 1-299). Conditions: protein: recombinant; tags: N-terminal GST; dsDNA, one strand shown. Put shortly: as §1
Sequence of CRX (O43186 whole entry): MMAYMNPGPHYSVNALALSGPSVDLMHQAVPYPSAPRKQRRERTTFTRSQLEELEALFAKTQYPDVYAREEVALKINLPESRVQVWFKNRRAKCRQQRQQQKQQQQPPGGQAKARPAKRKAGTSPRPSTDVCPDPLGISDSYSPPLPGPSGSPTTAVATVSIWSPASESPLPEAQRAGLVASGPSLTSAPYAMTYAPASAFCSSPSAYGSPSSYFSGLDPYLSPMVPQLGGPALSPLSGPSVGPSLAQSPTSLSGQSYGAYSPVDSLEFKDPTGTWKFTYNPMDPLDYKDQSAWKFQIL
Assay [19] has as its target ETV1 (Homo sapiens, UniProt P50549 1-477). Conditions: protein: recombinant; tags: N-terminal GST; dsDNA, one strand shown. Put shortly:
as §1

For one sequence, binding signal results are on record in PMC7862700, “An all-to-all approach to the identification of sequence-specific readers for epigenetic DNA modifications on cytosine”.

Sequence of ETV1 (P50549 whole entry): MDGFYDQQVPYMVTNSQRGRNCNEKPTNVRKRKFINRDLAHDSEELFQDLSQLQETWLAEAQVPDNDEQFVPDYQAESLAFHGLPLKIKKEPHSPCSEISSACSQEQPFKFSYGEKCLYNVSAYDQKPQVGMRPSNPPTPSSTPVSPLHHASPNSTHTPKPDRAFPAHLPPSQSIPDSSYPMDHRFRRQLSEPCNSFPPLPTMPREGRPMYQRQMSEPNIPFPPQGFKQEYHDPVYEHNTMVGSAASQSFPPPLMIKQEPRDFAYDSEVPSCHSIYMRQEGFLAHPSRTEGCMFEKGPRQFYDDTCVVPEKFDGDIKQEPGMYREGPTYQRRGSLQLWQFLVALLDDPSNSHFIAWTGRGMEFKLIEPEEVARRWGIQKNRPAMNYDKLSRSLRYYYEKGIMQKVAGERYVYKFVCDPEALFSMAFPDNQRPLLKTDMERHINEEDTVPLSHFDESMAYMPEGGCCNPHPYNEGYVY
Sequence of ELF4 (Q99607 whole entry): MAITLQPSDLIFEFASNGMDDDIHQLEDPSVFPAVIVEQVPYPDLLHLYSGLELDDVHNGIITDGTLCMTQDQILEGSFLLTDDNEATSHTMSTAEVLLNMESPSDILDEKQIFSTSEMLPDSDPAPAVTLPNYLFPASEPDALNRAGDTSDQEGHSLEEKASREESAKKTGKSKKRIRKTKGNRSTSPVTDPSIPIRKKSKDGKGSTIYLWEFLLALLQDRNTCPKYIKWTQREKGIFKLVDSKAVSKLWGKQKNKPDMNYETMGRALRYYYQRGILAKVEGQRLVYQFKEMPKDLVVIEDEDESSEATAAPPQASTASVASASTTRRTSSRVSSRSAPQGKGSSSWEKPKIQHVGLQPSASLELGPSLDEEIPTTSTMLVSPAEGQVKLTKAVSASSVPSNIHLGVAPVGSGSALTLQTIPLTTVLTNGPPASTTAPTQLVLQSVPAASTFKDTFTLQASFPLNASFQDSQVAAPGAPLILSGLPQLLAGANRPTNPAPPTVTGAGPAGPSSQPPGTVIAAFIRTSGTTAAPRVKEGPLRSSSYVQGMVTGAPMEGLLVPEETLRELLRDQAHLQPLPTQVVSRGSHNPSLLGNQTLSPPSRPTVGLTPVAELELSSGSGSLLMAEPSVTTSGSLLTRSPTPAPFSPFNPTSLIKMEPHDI
Sequence of ELF1 (P32519 whole entry): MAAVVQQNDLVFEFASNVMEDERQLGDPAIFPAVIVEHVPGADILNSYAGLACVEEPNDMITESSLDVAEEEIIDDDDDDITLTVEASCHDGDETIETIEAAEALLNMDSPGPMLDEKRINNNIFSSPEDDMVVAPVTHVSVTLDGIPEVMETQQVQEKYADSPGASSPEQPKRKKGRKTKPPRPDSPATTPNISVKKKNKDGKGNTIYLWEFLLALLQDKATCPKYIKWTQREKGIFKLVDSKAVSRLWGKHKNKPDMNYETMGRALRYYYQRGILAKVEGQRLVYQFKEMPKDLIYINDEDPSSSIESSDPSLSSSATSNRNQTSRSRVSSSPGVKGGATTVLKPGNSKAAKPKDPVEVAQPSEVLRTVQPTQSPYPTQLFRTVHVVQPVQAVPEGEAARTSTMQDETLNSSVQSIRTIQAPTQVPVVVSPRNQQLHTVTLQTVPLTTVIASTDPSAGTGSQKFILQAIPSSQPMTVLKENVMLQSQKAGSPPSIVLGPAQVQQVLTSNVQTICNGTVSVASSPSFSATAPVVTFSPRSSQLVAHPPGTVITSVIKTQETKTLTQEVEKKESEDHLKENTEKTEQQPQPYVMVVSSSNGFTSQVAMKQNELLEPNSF
Sequence of SPIB (Q01892 whole entry): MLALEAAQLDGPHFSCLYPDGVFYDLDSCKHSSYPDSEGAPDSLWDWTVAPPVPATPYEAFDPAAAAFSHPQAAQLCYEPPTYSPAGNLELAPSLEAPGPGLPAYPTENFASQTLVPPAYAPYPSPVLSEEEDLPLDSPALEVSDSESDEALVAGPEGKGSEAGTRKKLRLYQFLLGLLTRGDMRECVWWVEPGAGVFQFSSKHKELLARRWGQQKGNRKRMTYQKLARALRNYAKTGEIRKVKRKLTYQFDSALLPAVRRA

As for CATGCT, the binding signal in assay [1] was 1.33 fold enrichment (6-mer frequency, TF over GST control); in assay [2], 1.2 fold enrichment (6-mer frequency, TF over GST control); in assay [3], 1.21 fold enrichment (6-mer frequency, TF over GST control); in [4], 1.23 fold enrichment (6-mer frequency, TF over GST control); in [5] it was 1.23 fold enrichment (6-mer frequency, TF over GST control); in assay [6] it was 1.24 fold enrichment (6-mer frequency, TF over GST control). The binding signal in assay [7] was 1.11 fold enrichment (6-mer frequency, TF over GST control); in assay [8] it was 1.25 fold enrichment (6-mer frequency, TF over GST control); in assay [9], 1.3 fold enrichment (6-mer frequency, TF over GST control); in assay [10], 1.22 fold enrichment (6-mer frequency, TF over GST control); in assay [11], 1.13 fold enrichment (6-mer frequency, TF over GST control); in assay [12] it was 1.13 fold enrichment (6-mer frequency, TF over GST control). Besides, the binding signal was 1.34 fold enrichment (6-mer frequency, TF over GST control) in assay [13]; 1.15 fold enrichment (6-mer frequency, TF over GST control) in [14]; 1.3 fold enrichment (6-mer frequency, TF over GST control) in [15]; 1.35 fold enrichment (6-mer frequency, TF over GST control) in [16]; 1.27 fold enrichment (6-mer frequency, TF over GST control) in assay [17]; 1.1 fold enrichment (6-mer frequency, TF over GST control) in assay [18]. Further, the binding signal in assay [19] is 1.19 fold enrichment (6-mer frequency, TF over GST control).
